# Test results published in PubChem BioAssay AID651925 (Vanderbilt Specialized Chemistry Center, 2012).
# Active and inactive are the calls of the source. How the calls were made is not given here.
# Molecular target: Muscarinic acetylcholine receptor M4 (Homo sapiens) (UniProt P08173)
# Test: ACh response enhancement at M4 – CHO cells, human M4, selectivity assay for M5 PAM project (AID 651925)
# Muscarinic acetylcholine receptor M4 (Homo sapiens), sequence (P08173 whole entry, looked up): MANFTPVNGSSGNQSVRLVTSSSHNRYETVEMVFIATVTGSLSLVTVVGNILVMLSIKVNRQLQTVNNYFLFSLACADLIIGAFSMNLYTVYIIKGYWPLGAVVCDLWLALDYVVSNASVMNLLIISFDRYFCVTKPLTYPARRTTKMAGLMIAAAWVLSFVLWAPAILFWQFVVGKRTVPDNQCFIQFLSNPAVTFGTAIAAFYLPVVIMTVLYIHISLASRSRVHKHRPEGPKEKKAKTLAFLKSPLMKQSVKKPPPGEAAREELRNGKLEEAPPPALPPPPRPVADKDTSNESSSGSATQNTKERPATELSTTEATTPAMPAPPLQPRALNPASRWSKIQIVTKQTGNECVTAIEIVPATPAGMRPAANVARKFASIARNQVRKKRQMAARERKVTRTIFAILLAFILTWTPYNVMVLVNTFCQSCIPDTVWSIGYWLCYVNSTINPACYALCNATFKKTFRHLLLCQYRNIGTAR
compound,measurement,value
O=C1C(=O)N(CCOc2ccccc2)c2ccc(OC(F)(F)F)cc21,outcome,inactive
